Source: PubChem BioAssay (The Scripps Research Institute Molecular Screening Center)
Sampled rows, rich in hits. Any-hit rate of the full collection: about 2.4%.
CHRM1 agonist – human M1 muscarinic receptor agonism; activation, % at 3 µM; hit rate 0.33% among 360,000; P11229; CHO-K1 hM1, Fluo-8 calcium fluorescence, agonist mode; 0% DMSO, 100% acetylcholine EC100;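 active = activation above the run's mean compound activation plus 3 SD, cut at about 16% in these data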;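 also: peak over basal fluorescence ratio within a 140 s kinetic read after compound addition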
Target sequence (P11229 whole entry, looked up): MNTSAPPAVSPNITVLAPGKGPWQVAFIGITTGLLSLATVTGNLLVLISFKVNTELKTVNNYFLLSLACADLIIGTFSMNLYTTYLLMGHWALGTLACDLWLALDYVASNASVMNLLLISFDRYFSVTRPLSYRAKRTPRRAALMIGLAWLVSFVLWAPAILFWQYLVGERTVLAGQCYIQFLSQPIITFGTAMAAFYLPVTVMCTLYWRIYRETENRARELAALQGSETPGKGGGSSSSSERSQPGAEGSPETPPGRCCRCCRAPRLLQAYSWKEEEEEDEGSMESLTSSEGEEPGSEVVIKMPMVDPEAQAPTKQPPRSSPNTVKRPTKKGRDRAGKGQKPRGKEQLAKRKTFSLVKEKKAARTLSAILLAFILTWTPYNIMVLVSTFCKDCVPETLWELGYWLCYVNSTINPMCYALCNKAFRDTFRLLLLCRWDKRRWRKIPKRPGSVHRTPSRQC
M1 antag – antagonists of human M1 muscarinic receptor. P11229. CHO-K1 hM1, Fluo-8 calcium fluorescence, ACh EC80 antagonist. inhibition, % at 3 µM. hit rate 1.3% among 360,000;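 active = percent inhibition above its own plate's cutoff, namely the mean of that plate's compound wells plus 3 SD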;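 also: peak over basal fluorescence ratio during 140 s after agonist addition; 0% = ACh EC80 plus DMSO and 100% = DMSO alone without agonist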
M1 PAM parental – nonselective activator or artifact in parental CHO-K1 calcium assay. AID 602247. hit rate 0.02% among 360,000. ATP EC20, Fluo-8 calcium fluorescence; 0% at ATP EC20, 100% at ATP max. activation, % at 3 µM;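 active = activation above the run cutoff, the mean activation of all test compounds plus 3 SD, cut at about 40% in these data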;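 also: peak over basal fluorescence ratio in a 140 s read after ATP addition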
CHO-K1 Ca ag – nonselective activator or artifact in parental CHO-K1 cells; Fluo-8 calcium fluorescence; scaled to maximal ATP response, vehicle zero; activation, % at 3 µM; hit rate 0.48% among 360,000; AID 602248; in the data active = activation above about 15%;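 also: untransfected CHO-K1 host cells lacking M1 receptor as counterscreen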
CHO-K1 Ca antag – nonselective inhibitor or artifact in parental CHO-K1 cells. AID 602250. inhibition, % at 3 µM. ATP-induced calcium, Fluo-8 fluorescence. hit rate 0.6% among 360,000;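 active = inhibition above a per-plate cutoff, the plate's mean sample inhibition plus 3 SD, cut at about 24% in these data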;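 also: 0% = DMSO plus EC80 ATP and 100% = DMSO alone without ATP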
M1 PAM – positive allosteric modulators of human M1 muscarinic receptor; P11229; CHO-K1 hM1, Fluo-8 calcium fluorescence, ACh EC20; 0% = ACh EC20, 100% = maximal ACh; activation, % at 3 µM; hit rate 0.088% among 360,000; AID 588819; in the data active = activation above about 19%, passing the limit was not always enough
* hit, by the source's call; x = no result given.

SMILES	CHRM1 agonist	M1 antag	M1 PAM parental	CHO-K1 Ca ag	CHO-K1 Ca antag	M1 PAM
COc1ccc(CC(=O)Oc2ccc(C)cc2Br)cc1S(=O)(=O)N1CCOCC1	1	-13	-9	1	-4	-1
CCN(CC#CCC(O)(c1ccccc1)c1ccccc1)C(C)C	-15	82*	14	0	-12	-28
O=c1[nH]cnc2c1C1(CCCC1)Cc1ccccc1-2	0	-15	5	2	44*	-3
O=C(CCCn1c(=O)c2sccc2n(CC(=O)OCc2ccccc2)c1=O)NCc1ccco1	-2	28*	22	5	-6	-9
O=C(OCn1nnc2ccccc2c1=O)c1cc(-c2ccccc2)nc2ccccc12	-8	-6	15	1	-2	4
CCN1/C(=c2/s/c(=C3/C(=O)N(c4ccccc4)N=C3C)n(CC)c2=O)C=Cc2ccccc21	-4	-10	-13	6	6	5
N=c1c2c(n(Cc3ccc(Br)cc3)c3c1CCC3)CCCC2	-10	26*	-12	0	14	-25
Cc1ccc2nccc(C(=O)N3CCCC(N4CCN(c5ccc(F)cc5)CC4)C3)c2c1 (stereo not given)	-6	-3	16	1	-5	-3
Cc1cccc(C)c1-n1c(C)cc(/C=N\Nc2ccc([N+](=O)[O-])cn2)c1C	-2	35*	-2	3	13	-14
CCN=C1SC(C(=O)Nc2ccc(Cl)c(Cl)c2)CC(=O)N1CC (stereo not given)	-1	7	13	4	5	-5
CCCNC(=O)C1(C)CCN(C(=O)c2ccc(OC)cc2OC)C1 (stereo not given)	-1	-16	22	0	-13	16
COc1ccc(C(O)(CCN2CCCCC2)C2CCCCC2)cc1 (stereo not given)	-9	101*	-4	0	3	-27
COc1ccc(N2CCN(C(=O)CN(C)S(=O)(=O)c3cc(C)ccc3OC)CC2)cc1	-8	-1	9	1	-1	2
CN(C)CCOc1ccc2c(c1)Sc1ccccc1CC2=O	10	9	-1	4	9	-6
COc1cc(CN2CCCC(N3CCN(c4ccc(F)cc4)CC3)C2)ccc1F (stereo not given)	-9	-17	3	0	-14	3
Cc1ccc(OCC(=O)Nc2ccc(S(=O)(=O)N3CCCCC3)cc2)c([N+](=O)[O-])n1	-4	45*	21	4	-8	-22
CCCN(CC(=O)Nc1ccccc1C)C(=O)c1cccc(S(=O)(=O)N2CCc3ccccc3C2)c1	0	35*	-14	13	16	-14
CCCNC(=O)C1(C)CCCN(CC(=O)c2ccccc2OC)C1 (stereo not given)	-4	-3	-10	0	-5	-3
O=C(CN1C(=O)C2C3C=CC(C3)C2C1=O)OCC(=O)c1ccc(Cl)c([N+](=O)[O-])c1 (stereo not given)	-1	10	-19	2	7	-4
COC(=O)CSc1nc(-c2cccs2)ccc1C#N	-8	47*	19	2	-7	-18
COC(=O)c1c(C(=O)OC)c(-c2ccc(F)cc2)n2c1CS(=O)(=O)C2	0	-17	2	0	4	13
COc1nccnc1NS(=O)(=O)c1ccc(NC(=O)c2ccc(F)cc2)cc1	0	-23	22	1	-5	29*
Cc1ccc(-c2csc(=Nc3cccnc3)n2CCCN2CCCC2=O)cc1C	-8	10	-2	1	3	-6
CC(NC(=O)c1cccc(OC2CCN(C3CCN(C)CC3)CC2)c1)c1ccccc1 (stereo not given)	-5	-13	-2	0	-6	5
CN(C)c1nc2ccccc2n(C)c1=O	-2	-5	-15	0	24*	1
SMILES	CHRM1 agonist	M1 antag	M1 PAM parental	CHO-K1 Ca ag	CHO-K1 Ca antag	M1 PAM
C[C@H](CO)N1C[C@H](C)[C@@H](CN(C)S(=O)(=O)c2ccccc2)Oc2ccc(NC(=O)NC3CCCCC3)cc2C1=O	-11	39*	-11	0	7	-31
COc1cc(NC(=O)C/C(C)=N/NC(=O)C(=O)NCCO)c(OC)cc1Cl	-7	-6	-15	0	55*	8
O=S1(=O)CC(N2CCN(CC3CC3)CC2)CN1C1CCCC1 (stereo not given)	-4	11	1	0	26*	-1
COC(=O)C1=C(C)N(Cc2ccco2)C(=O)/C1=C\c1ccc([N+](=O)[O-])cc1	4	20	19	17*	8	-3
Cc1ccc(S(=O)(=O)CC2CSc3nnc(C)c(=O)n32)cc1 (stereo not given)	-3	-24	20	1	-17	11
Nc1sc(-c2ccccc2)n[n+]1Cc1cccc2cccnc12	-3	66*	8	8	-4	-25
CCOc1ccc(NCc2cccn2-c2nnc(N3CCC(C(=O)NCCCN4CC(C)CC(C)C4)CC3)s2)cc1 (stereo not given)	-6	98*	-17	1	-2	-23
CC(=O)NCCC(=O)N1CCCC(N(C)CCc2ccccc2)C1 (stereo not given)	-9	45*	6	0	1	-20
COc1ccc(-c2noc(CCCC(=O)NC3CCCC3)n2)cc1	-1	10	-4	14	4	-13
OC(COCc1ccco1)CN1CCN(C(c2ccccc2)c2ccccc2)CC1 (stereo not given)	-5	67*	10	0	-9	-21
Cc1ccc(NC(=O)C2(C)CCN2Cc2cccc3c2OCO3)cc1O (stereo not given)	-1	2	10	3	-12	-7
COc1ccc(CN(C)C(=O)C2CCN(C(=O)Nc3ccccc3)CC2)cc1	0	19	-27	1	26*	-7
CC(C)Oc1ccc(C(CC(=O)O)Cc2ccccc2)cc1 (stereo not given)	-4	-8	13	0	-9	7
COCOc1ccc(/C=C/C(=O)c2c(OCOC)cc(OCOC)c(CC=C(C)C)c2O)cc1OCOC	3	0	-10	-1	29*	11
OC(CC#CCN1CCOCC1)(c1ccccc1)c1ccccc1	-9	-10	5	0	-2	5
CCOc1ccc(Nc2cc(Nc3ccccc3OCC)nc(C=C(C#N)C#N)n2)cc1	-4	4	4	16*	-3	2
Cc1ccc(Nc2nc(NCc3cccs3)nc3ccsc23)c(C)c1	6	13	8	7	8	-15
Nc1c(C(=O)CSc2n[nH]c(-c3ccccc3Br)n2)c(=O)[nH]c(=O)n1C1CC1	-4	11	7	1	-6	-6
O=C1C2CCCN2C(c2cccs2)N1c1ccc(F)cc1 (stereo not given)	-11	-3	-5	3	7	3
O=[N+]([O-])c1ccccc1/C=C/CN1CCCCC1CO (stereo not given)	-7	9	15	1	-10	-12
COc1ccc(NS(=O)(=O)c2ccc(C(=O)N3CCC(C)CC3)cc2)cc1	36*	18	-11	31*	-5	-17
O=C(NCC(c1cccs1)N1CCOCC1)c1ccccc1NS(=O)(=O)c1cc([N+](=O)[O-])ccc1Cl (stereo not given)	-1	-9	14	5	2	9
O=c1cc(O)c(-c2ccc(Cl)cc2)c(Cl)[nH]1	-3	-20	8	0	-3	12
